The list is not random: actives were taken first. Their share in the collection is about 12%.
ALDH1A1 block – inhibitors of human aldehyde dehydrogenase 1A1 | P00352 | Potency, µM (titrated, usually from 75.3 µM), inactives show at the top dose activity, negative = inhibition, actives largely listed as inhibitors | hit rate 7.3% among 220,000 | Purified ALDH1A1, NADH fluorescence, propionaldehyde substrate; active means well fitted inhibition curve with a large enough effect, not every such curve was filed as active; inconclusive means small, poorly fitted or top-dose-only effect, or another doubt; inactive means no such curve, though single readings can be large or run the other way;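 further: plate controls were no enzyme wells and a reference inhibitor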
RORg inh – blocks mouse ROR gamma transcriptional activity. Drosophila S2 Gal4-RORgamma UAS-luciferase reporter, 20 h. Potency, µM (doses to about 53.6 µM), for inactives: top-dose activity change, negative = inhibition, most hits filed as inhibitors. hit rate 5.4% among 310,000; further: nearly all actives have a fitted effect of over 60% in size
Target sequence (P51450 whole entry, looked up, the tested form may be a part): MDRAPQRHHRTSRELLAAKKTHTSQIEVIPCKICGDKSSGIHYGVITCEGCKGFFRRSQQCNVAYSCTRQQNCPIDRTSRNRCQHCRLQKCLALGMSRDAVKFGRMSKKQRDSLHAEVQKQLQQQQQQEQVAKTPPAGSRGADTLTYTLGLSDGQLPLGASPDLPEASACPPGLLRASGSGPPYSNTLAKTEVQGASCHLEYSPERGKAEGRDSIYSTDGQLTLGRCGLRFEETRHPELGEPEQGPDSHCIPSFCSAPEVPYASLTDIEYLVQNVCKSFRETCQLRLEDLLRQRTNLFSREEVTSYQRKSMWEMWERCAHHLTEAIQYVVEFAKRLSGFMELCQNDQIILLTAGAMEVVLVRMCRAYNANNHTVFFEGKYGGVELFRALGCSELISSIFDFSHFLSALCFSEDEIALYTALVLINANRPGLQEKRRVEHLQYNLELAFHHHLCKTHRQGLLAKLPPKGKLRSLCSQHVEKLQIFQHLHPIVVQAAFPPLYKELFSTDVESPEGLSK
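Drosophila Schneider cells stably carrying a metallothionein-driven Gal4 DBD–ROR gamma fusion and a UAS-Photinus luciferase reporter were exposed to compound for 1 hr, then induced with copper sulfate (700 uM final) for 20 hr at ambient temperature before luminescence reading.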
Gal4-VP16 FLuc – inhibits Gal4-VP16 luciferase reporter, ROR gamma counter-screen; Potency, µM (doses to about 53.6 µM), without a hit: at the top dose activity, negative = inhibition, most hits filed as inhibitors; Drosophila S2 Gal4-VP16 UAS-luciferase, luminescence, 20 h; AID 2546; hit rate 3.5% among 310,000;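 further: Gal4-VP16 expression switched on by copper sulfate through the metallothionein promoter; nearly all actives have a fitted effect of over 50% in size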
PLK1 PBD inh – inhibitors of human PLK1 polo-box domain binding. P53350. Plk1 PBD binding of FITC phosphopeptide, fluorescence polarization. Potency, µM, without a hit: max response, negative = inhibition, most hits filed as inhibitors. hit rate 2.8% among 360,000. AID 720504; further: series mostly up to about 57 µM; nearly all actives have a fitted effect of over 65% in size
Sfp PPTase inh – inhibitors of Bacillus subtilis Sfp phosphopantetheinyl transferase. Q9F4F7. Biochemical Sfp PPTase activity, qHTS. Potency, µM, for the others: largest response in the series, negative = inhibition, hits mostly inhibitors. hit rate 3.5% among 310,000;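 further: the enzyme is Sfp with the accession as filed and its product quenches rhodamine fluorescence; 0% = enzyme reaction without inhibitor and -100% = no enzyme wells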
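Step 1, compound plus 15 nM Sfp-PPTase, 15 min, room temperature. Step 2, add rhodamine-CoA (5 uM) and BHQ-2-YbbR (12.5 uM). Step 3, read 525/598 nm fluorescence at 0 and 30 min.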
Active calls of the source: *; [ ] = dose if it differs, or a comment. Unless noted, the call rests on the fitted dose curve; in most records, active means well fitted curve in the direction sought with a large enough effect; inconclusive means small, poorly fitted or top-dose-only effect, or another doubt; inactive means no such curve, though single readings can be large; an effect the other way counts as inactive or inconclusive. Unless noted, on the % scale 0 is the no-effect control and ±100 the full control effect; potency means the concentration at half of the fitted maximal effect.

How did CN1CC(c2ccccn2)C2(SC(=S)N(Cc3ccccc3)C2=O)C12C(=O)Nc1ccccc12 (stereo not drawn) do in these assays?
ALDH1A1 block: 25µM*; RORg inh: inconclusive; Gal4-VP16 FLuc: inconclusive; PLK1 PBD inh: inconclusive; Sfp PPTase inh: -31%

How did COc1ccc2nc(Cl)c(C=O)c(N3CCOCC3)c2c1 do in these assays?
PLK1 PBD inh: -7%

What do the screens show for `COc1ccc(S(=O)(=O)Nc2ccc(Cc3ccncc3)cc2)cc1OC`?
RORg inh: inconclusive; Gal4-VP16 FLuc: 7.9µM*; PLK1 PBD inh: -5%; Sfp PPTase inh: 0%

How did Cn1c(=O)c2nc(NCc3ccccc3)cnc2n(C)c1=O do in these assays?
ALDH1A1 block: -12%; RORg inh: 21%; Gal4-VP16 FLuc: 4%; PLK1 PBD inh: -9%; Sfp PPTase inh: 16%

Results for CC1OC(OC2C(OC3C(O[C@H]4CC[C@]5(C)C6C=C[C@]78OC[C@@]9(CC[C@@H](C)[C@H](C)C97)[C@H](O)C[C@@]8(C)[C@]6(C)CC[C@H]5C4(C)C)OC(C)C(O)C3O)OC(CO)C(O)C2O)C(O)C(O)C1O (stereo partly drawn) ?
RORg inh: inconclusive; Gal4-VP16 FLuc: inconclusive; Sfp PPTase inh: 79µM*

Results for COc1ccc(C(C(=O)NCc2ccccc2)n2c(=O)c(-c3ccco3)nc3ccccc32)cc1 (stereo not drawn) ?
PLK1 PBD inh: -18%

How did CSC(=NC#N)N1CCN(c2ccc([N+](=O)[O-])cc2)CC1 do in these assays?
ALDH1A1 block: 18µM*; RORg inh: inconclusive; Gal4-VP16 FLuc: 9%[10 µM]; PLK1 PBD inh: -15%; Sfp PPTase inh: -10%

Results for CC(C)C(=O)N(c1ccc2oc(=O)sc2c1)S(=O)(=O)c1ccccc1 ?
ALDH1A1 block: -1%; RORg inh: inconclusive; Gal4-VP16 FLuc: inconclusive; PLK1 PBD inh: -11%; Sfp PPTase inh: 18µM*

How did COc1ccc([C@@H]2CC(=O)c3c(O)cc(O[C@@H]4O[C@H](CO[C@@H]5O[C@@H](C)[C@H](O)[C@@H](O)[C@H]5O)[C@@H](O)[C@H](O)[C@H]4O)cc3O2)cc1 do in these assays?
RORg inh: -10%; Gal4-VP16 FLuc: -2%; Sfp PPTase inh: 6%

How did CCc1nnc(N/N=C/c2ccccc2Cl)n1N do in these assays?
ALDH1A1 block: 6%; RORg inh: inconclusive; Gal4-VP16 FLuc: inconclusive; PLK1 PBD inh: -6%; Sfp PPTase inh: -24%

What do the screens show for `O=C(O)c1nc(-c2ccccc2)c(C(=O)NC2CC2)[nH]1`?
PLK1 PBD inh: -4%

What do the screens show for `COCCN=C1Sc2nc3ccc(C)cc3cc2CN1Cc1cccs1`?
ALDH1A1 block: -14%; RORg inh: -25%; Gal4-VP16 FLuc: inconclusive; PLK1 PBD inh: -16%; Sfp PPTase inh: 22µM*

Results for O=C(O)/C(=C\c1ccccc1)Cc1ccccc1 ?
ALDH1A1 block: -1%[13.5 µM]

Results for NC1=NN=C(N2N=C(c3ccco3)CC2(O)C(F)(F)F)n2ncnc2C1 (stereo not drawn) ?
ALDH1A1 block: 1%; RORg inh: -4%; Gal4-VP16 FLuc: -10%; PLK1 PBD inh: -22%; Sfp PPTase inh: 14%

Results for CCc1nc2ccccc2n1CCC(C)C ?
ALDH1A1 block: 3%; RORg inh: 10µM*; Gal4-VP16 FLuc: 13µM*; PLK1 PBD inh: 0%; Sfp PPTase inh: 14%

How did c1ccc(-c2csc3ncnc(NCC4COc5ccccc5O4)c23)cc1 (stereo not drawn) do in these assays?
ALDH1A1 block: inconclusive; RORg inh: 7.1µM*; Gal4-VP16 FLuc: 0.89µM*; PLK1 PBD inh: -3%; Sfp PPTase inh: -11%

How did COCCn1c(=O)c(-c2ccc(F)cc2)nc2cncnc21 do in these assays?
ALDH1A1 block: -9%; RORg inh: 2%; Gal4-VP16 FLuc: -11%; Sfp PPTase inh: 2%

How did COc1ccc(-n2nc(C(=O)NCC(=O)N3CCN(c4ccccn4)CC3)c3ccccc3c2=O)cc1 do in these assays?
ALDH1A1 block: 28µM*; RORg inh: -27%; Gal4-VP16 FLuc: inconclusive; PLK1 PBD inh: -5%; Sfp PPTase inh: 4%

What do the screens show for `Cc1cc(C)nc(SCc2ccc(C(=O)N/N=C/c3cccnc3)cc2)n1`?
ALDH1A1 block: 16%; RORg inh: -2%; Gal4-VP16 FLuc: -5%; Sfp PPTase inh: 12%

How did COC(=O)c1ccc(COc2ccc(/C=N/NC(N)=S)cc2)o1 do in these assays?
ALDH1A1 block: inconclusive; RORg inh: 11µM*; Gal4-VP16 FLuc: inconclusive; PLK1 PBD inh: inconclusive; Sfp PPTase inh: -4%

What do the screens show for `COc1c(C)cc(C(O)c2ncc(-c3ccccc3F)[nH]2)cc1C` (stereo not drawn)?
PLK1 PBD inh: -3%

How did Cc1cccc(NC(=S)N/N=C/c2cccn2Cc2ccc(F)cc2)c1 do in these assays?
ALDH1A1 block: 17%; RORg inh: 0.2µM*; Gal4-VP16 FLuc: 2.2µM*; PLK1 PBD inh: 1%; Sfp PPTase inh: -15%

What do the screens show for `O=C(COc1ccc(F)cc1)Nc1nccs1`?
ALDH1A1 block: 6%; RORg inh: 10µM*; Gal4-VP16 FLuc: -9%; PLK1 PBD inh: -6%; Sfp PPTase inh: -3%

Results for CCCCCCCCCCCCCCCCC(C(=O)O)C(O)(CC(=O)O)C(=O)O (stereo not drawn) ?
RORg inh: -13%; Gal4-VP16 FLuc: -10%; Sfp PPTase inh: -17%

What do the screens show for `COC(=O)[C@@]12C[C@@H](CC(=O)NCc3cccc(C(F)(F)F)c3)C(=O)N(CCc3ccc(OC)c(OC)c3)C1=CCC(C)(C)C2`?
PLK1 PBD inh: -6%

What do the screens show for `COc1ccc(C)cc1NS(=O)(=O)c1ccc(-c2cnc(C3CC3)o2)cc1`?
RORg inh: 34%; Gal4-VP16 FLuc: 18µM*; PLK1 PBD inh: -1%; Sfp PPTase inh: 3%

How did Cc1ccc(-n2nnnc2SCC(=O)c2cc(C)n(-c3cc(C)on3)c2C)c(C)c1 do in these assays?
ALDH1A1 block: 2.2µM*; RORg inh: inconclusive; Gal4-VP16 FLuc: inconclusive; PLK1 PBD inh: 3%; Sfp PPTase inh: -10%

How did CC(C)CCc1noc(CN2CCN(c3ccc(Cl)cn3)CC2)n1 do in these assays?
ALDH1A1 block: 4µM*; RORg inh: 4%; Gal4-VP16 FLuc: -20%; PLK1 PBD inh: -5%; Sfp PPTase inh: 3%

What do the screens show for `CC(=O)Nc1nonc1NC(C)=O`?
ALDH1A1 block: -4%; RORg inh: -22%; Gal4-VP16 FLuc: -3%; PLK1 PBD inh: 1%; Sfp PPTase inh: 21%

Results for CCOc1ccc(NC(=S)NCCN2CCN(Cc3ccccc3)CC2)cc1 ?
ALDH1A1 block: 8%; RORg inh: 11µM*; Gal4-VP16 FLuc: inconclusive; PLK1 PBD inh: 1%; Sfp PPTase inh: 18%

What do the screens show for `COc1ccc(-c2n[nH]c(C)c2-c2ccc(Cl)cc2)c(O)c1OC`?
ALDH1A1 block: 8%; RORg inh: 7.1µM*; Gal4-VP16 FLuc: 7.1µM*; PLK1 PBD inh: -4%; Sfp PPTase inh: 12%

What do the screens show for `O=C(O)C1(O)CC(O)C(O)C(O)C1` (stereo not drawn)?
ALDH1A1 block: -6%; RORg inh: -11%; Gal4-VP16 FLuc: 1%; Sfp PPTase inh: 6%
